{"source": "ChEMBL document CHEMBL3988442", "about": "“University of Dundee, Small-Polar-MMV Screening Library” (2021)", "note": "Out of some 53,000 compounds screened, about 900 (1.7%) showed an effect of 50% or more. The entries come from a sample that favours strong results as a whole."}
{"test_system": "Mycobacterium tuberculosis", "experiment": "Cornell - Phenotypic assay to identify agents that inhibit growth of Mycobacterium tuberculosis", "format": "functional", "design": "scale not given: direction of the effect not stated beside the values", "conditions": "10 mM as filed; unlikely as a test dose", "units": {"Percent Effect": "%"}}
{"smiles": "CN(Cc1ccc(CCC(C)(C)O)cc1)CC1(CO)CC1", "Percent Effect": 3.977}
{"smiles": "COC(=O)c1ccc(NCc2csc(C)n2)cc1Cl", "Percent Effect": 15.32}
{"smiles": "CCCN1C(=O)CC(N2CCN(c3ccc(F)cc3)CC2)C1=O", "note": "(stereo not given)", "Percent Effect": -5.623}
{"smiles": "COc1cccc(NC(=O)NCc2cnn(C)c2)c1", "Percent Effect": 2.363}
{"smiles": "Cc1ncc(S(=O)(=O)Nc2ccnn2C2CCCCC2)[nH]1", "Percent Effect": 106.2}
{"smiles": "Cc1cnn(C2CN(Cc3nc(-c4cccnc4)no3)C2)c1", "Percent Effect": 3.209}
{"smiles": "COCCCSc1ccc(NCc2scnc2C)cc1", "Percent Effect": 22.43}
{"smiles": "COc1cccc(N2CCN(Cc3cc(C)cc(F)c3)CC2=O)c1", "Percent Effect": 45.53}
{"smiles": "CC(C)OCCC(=O)NS(=O)(=O)N1CCOc2ccccc21", "Percent Effect": 29.29}
{"smiles": "COc1cc(C)c(S(=O)(=O)CC(=O)N(C)C(C)C)cc1OC", "Percent Effect": 1.501}
{"smiles": "Cc1cnc(-c2nc(NC3CC3)ncc2-c2cc(C)no2)cn1", "Percent Effect": -18.55}
{"smiles": "Cc1cccc(NC2CCN(C(=O)Nc3cccc4[nH]ccc34)CC2)n1", "Percent Effect": 103.5}
{"smiles": "Cc1ccc(N2N=C(C(=O)O)S(=O)(=O)c3cccnc32)cc1", "Percent Effect": 51.3}
{"smiles": "CCc1ccccc1NC(=O)NCc1nnc(SC)n1C", "Percent Effect": -6.778}
{"smiles": "O=S(=O)(NCC1COc2ccccc2C1)N1CCCC1", "note": "(stereo not given)", "Percent Effect": 15.67}
{"smiles": "Cc1cccc(CN2CCN(C(=O)c3cc(C4CC4)[nH]n3)CC2)c1", "Percent Effect": 63.11}
{"smiles": "Cc1csc2c(C3CCN(CCCOc4ccccc4)CC3)nc(C)n12", "Percent Effect": 35.94}
{"smiles": "O=C(c1n[nH]c(=O)c2ccccc12)N1CCCCC1c1ccn[nH]1", "note": "(stereo not given)", "Percent Effect": -33.63}
{"smiles": "COCC(=O)N1CCCCC1c1ccncn1", "note": "(stereo not given)", "Percent Effect": -40.59}
{"smiles": "COc1cccc(CNc2ccc(F)c(Cl)c2)c1O", "Percent Effect": 58.04}
{"smiles": "CC(C)NC(=O)C(C)NC(=O)N1CCN(c2ccc(Cl)cc2)CC1", "note": "(stereo not given)", "Percent Effect": -27.07}
{"smiles": "COc1ccc(-n2cc(CCO)cn2)cc1C(N)=O", "Percent Effect": -5.342}
{"smiles": "Cc1ccc(CN2CCN(c3ncccc3C(N)=O)CC2CCO)cc1", "note": "(stereo not given)", "Percent Effect": 16.45}
{"smiles": "CCc1nnc(Nc2cc(C)nc(C3CN(C(=O)C(C)C)CCO3)c2)s1", "note": "(stereo not given)", "Percent Effect": 1.783}
{"smiles": "O=C(c1ccc(S(=O)(=O)N2CCSCC2)cc1)N1CCC(O)C1", "note": "(stereo not given)", "Percent Effect": 10.6}
{"smiles": "COc1ccc(F)c(-c2ncccc2NC(=O)C(C)C)c1", "Percent Effect": -36.39}
{"smiles": "CCC(O)CNc1ccc(-c2nc(CC(C)C)no2)cn1", "note": "(stereo not given)", "Percent Effect": 50.96}
{"smiles": "Fc1ccccc1-c1nccnc1C1CCCNC1", "note": "(stereo not given)", "Percent Effect": 6.685}
{"smiles": "NC(=O)c1ccc(OCC(=O)N2CCCC2c2ccc[nH]2)cc1", "note": "(stereo not given)", "Percent Effect": -7.16}
{"smiles": "Cn1cc(NC(=O)N2CCC(c3ccccc3)CC2)ccc1=O", "Percent Effect": 23.03}
{"smiles": "Cc1cc(C)n(C2CCN(Cc3nc4ccccc4n3C)CC2)n1", "Percent Effect": 18.24}
{"smiles": "O=C(O)C(F)(F)F.c1ccc(CN2CCC3(CC2)CC(Nc2nccs2)CO3)nc1", "note": "(stereo not given)", "Percent Effect": 10.27}
{"smiles": "O=C(c1n[nH]c2ccccc12)N1CCCC1c1noc(C2CC2)n1", "note": "(stereo not given)", "Percent Effect": 50.46}
{"smiles": "Cc1nc(CN2CCCN(C(=O)CC(C)n3cccc3)CC2)cs1", "note": "(stereo not given)", "Percent Effect": 7.748}
{"smiles": "CCn1ccnc1CN1CCN(C(C)C(=O)N2CCCC2)CC1", "note": "(stereo not given)", "Percent Effect": -13}
{"smiles": "Cc1cc(C[C@@H]2CCC[C@H]2NCc2ccccc2C(F)(F)F)on1.O=C(O)CC(O)(CC(=O)O)C(=O)O", "Percent Effect": 12.28}
{"smiles": "Cc1nnc(Nc2cccc(C3CCCN(Cc4ncc[nH]4)C3)n2)s1", "note": "(stereo not given)", "Percent Effect": -14.35}
{"smiles": "COCCNC(=O)c1ccc2ccc(N3CCN(CC4CC4)CC3)n2c1", "Percent Effect": -16.88}
{"smiles": "CCCN(CCc1ccccn1)C(=O)Cn1cc(C)cn1", "Percent Effect": 6.805}
{"smiles": "CC(=O)Nc1nc(C(=O)NC(C)c2ccncc2)cs1", "note": "(stereo not given)", "Percent Effect": -46.84}
{"smiles": "Cc1cnc(C)c(N2CCCC(CO)(Cc3ccccc3C)C2)n1", "note": "(stereo not given)", "Percent Effect": 5.498}
{"smiles": "Cn1nccc1NCc1cc2cc(F)ccc2o1", "Percent Effect": -27.44}
{"smiles": "Cc1ncsc1C(=O)N1CCC(c2ncncc2-c2ccnc(N)c2)C1", "note": "(stereo not given)", "Percent Effect": -0.8467}
{"smiles": "Cn1c(NC(=O)CNC(=O)C2CC2)nc2cc(Cl)ccc21", "Percent Effect": -3.36}
{"smiles": "COc1c(CNCc2nnc3n2CCCCC3)c(C(C)C)nn1C.Cl", "Percent Effect": -4.214}
{"smiles": "Cc1cc(S(=O)(=O)N2CCCc3cc(Br)ccc32)sc1C(=O)O", "Percent Effect": 32.41}
{"smiles": "Fc1ccc([C@@H]2COC[C@H]2NCc2cccc(F)c2)cc1.O=C(O)CC(O)(CC(=O)O)C(=O)O", "Percent Effect": 12.54}
{"smiles": "O=C(Cc1ccon1)Nc1cncc(Br)c1O", "Percent Effect": 58.04}
{"smiles": "CC(Cn1cccn1)NCc1csc(-c2ccccc2)n1", "note": "(stereo not given)", "Percent Effect": 63.3}
{"smiles": "COc1cccc(OC)c1CN1CC(=O)N(c2ccc(C)cc2)CC1C", "note": "(stereo not given)", "Percent Effect": 67.79}
